Laboratory results as given in publication PMC7862700, “An all-to-all approach to the identification of sequence-specific readers for epigenetic DNA modifications on cytosine”.

Tests used:
Experiment in all cases: DAPPL (digital affinity profiling via proximity ligation, sequencing); 10 mM Tris-HCl pH 7.5, 50 mM NaCl, 1 mM DTT, 4% glycerol, room temperature, 30 min; GST-TFs on glutathione beads, 16-mer random dsDNA library, 0.1% formaldehyde crosslink after washing; high values mean tight binding
FLI1 = target: T1, FLI1 (Homo sapiens, UniProt Q01543 1-452); conditions: protein: recombinant; tags: N-terminal GST; dsDNA, one strand shown
T1 sequence: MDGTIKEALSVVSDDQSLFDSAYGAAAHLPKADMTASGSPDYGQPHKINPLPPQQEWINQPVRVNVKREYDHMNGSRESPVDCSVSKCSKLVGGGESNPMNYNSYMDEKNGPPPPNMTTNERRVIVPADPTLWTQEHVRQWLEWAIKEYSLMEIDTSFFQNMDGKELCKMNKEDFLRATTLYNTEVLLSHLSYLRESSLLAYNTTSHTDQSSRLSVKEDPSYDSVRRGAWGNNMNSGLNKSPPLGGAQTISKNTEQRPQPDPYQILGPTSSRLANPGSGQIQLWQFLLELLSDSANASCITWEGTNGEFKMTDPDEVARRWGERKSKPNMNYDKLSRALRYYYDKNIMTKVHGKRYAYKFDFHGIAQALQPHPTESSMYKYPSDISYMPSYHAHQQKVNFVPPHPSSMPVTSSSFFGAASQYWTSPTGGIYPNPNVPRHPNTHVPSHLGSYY
How it was run: (§1)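 Pools of DNA-barcoded human transcription factors, expressed in yeast as GST fusions on glutathione beads and combined with a tag-only sample, were incubated with 200 nmole of a 16-mer random double-stranded DNA library. Incubation took 30 min at room temperature in Tris/NaCl/DTT/glycerol buffer and was followed by washing, 0.1% formaldehyde crosslinking, proximity ligation (BsaI/T4 ligase, 1 h, 37 °C), PCR amplification and sequencing on an Illumina NextSeq500. Binding signal is the ratio of a hexamer's read frequency for a factor to its frequency for the tag-only sample.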

ELK1 = target: T2, ELK1 (Homo sapiens, UniProt P19419 1-428); conditions: protein: recombinant; tags: N-terminal GST; dsDNA, one strand shown
T2 sequence: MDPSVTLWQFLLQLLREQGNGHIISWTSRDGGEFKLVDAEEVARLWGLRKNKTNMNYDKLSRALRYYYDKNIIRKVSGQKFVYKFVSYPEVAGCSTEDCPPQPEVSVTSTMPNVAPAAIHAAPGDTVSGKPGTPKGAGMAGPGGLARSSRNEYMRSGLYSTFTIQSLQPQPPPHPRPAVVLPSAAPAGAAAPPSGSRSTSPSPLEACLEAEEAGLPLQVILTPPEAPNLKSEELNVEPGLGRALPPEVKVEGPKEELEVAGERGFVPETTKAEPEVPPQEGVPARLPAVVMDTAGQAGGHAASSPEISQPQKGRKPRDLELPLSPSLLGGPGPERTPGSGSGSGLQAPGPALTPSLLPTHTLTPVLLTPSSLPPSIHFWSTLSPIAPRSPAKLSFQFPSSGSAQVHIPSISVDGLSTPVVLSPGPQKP
How it was run: as §1

GABPA = target: T3, GABPA (Homo sapiens, UniProt Q06546 1-454); conditions: protein: recombinant; tags: N-terminal GST; dsDNA, one strand shown
T3 sequence: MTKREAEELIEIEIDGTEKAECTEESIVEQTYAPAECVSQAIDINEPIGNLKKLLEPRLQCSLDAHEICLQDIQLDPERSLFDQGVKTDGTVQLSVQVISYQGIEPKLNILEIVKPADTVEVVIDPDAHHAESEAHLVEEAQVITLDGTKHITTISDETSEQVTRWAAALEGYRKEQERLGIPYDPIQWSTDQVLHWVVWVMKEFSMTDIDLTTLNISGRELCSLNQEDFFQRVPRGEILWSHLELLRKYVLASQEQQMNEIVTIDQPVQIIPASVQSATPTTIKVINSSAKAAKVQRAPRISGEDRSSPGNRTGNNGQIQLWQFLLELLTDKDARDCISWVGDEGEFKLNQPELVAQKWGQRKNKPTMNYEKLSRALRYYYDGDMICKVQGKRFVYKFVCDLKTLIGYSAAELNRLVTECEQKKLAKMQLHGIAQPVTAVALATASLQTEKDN
How it was run: as §1

ERG = target: T4, ERG (Homo sapiens, UniProt P11308 1-479); conditions: protein: recombinant; tags: N-terminal GST; dsDNA, one strand shown
T4 sequence: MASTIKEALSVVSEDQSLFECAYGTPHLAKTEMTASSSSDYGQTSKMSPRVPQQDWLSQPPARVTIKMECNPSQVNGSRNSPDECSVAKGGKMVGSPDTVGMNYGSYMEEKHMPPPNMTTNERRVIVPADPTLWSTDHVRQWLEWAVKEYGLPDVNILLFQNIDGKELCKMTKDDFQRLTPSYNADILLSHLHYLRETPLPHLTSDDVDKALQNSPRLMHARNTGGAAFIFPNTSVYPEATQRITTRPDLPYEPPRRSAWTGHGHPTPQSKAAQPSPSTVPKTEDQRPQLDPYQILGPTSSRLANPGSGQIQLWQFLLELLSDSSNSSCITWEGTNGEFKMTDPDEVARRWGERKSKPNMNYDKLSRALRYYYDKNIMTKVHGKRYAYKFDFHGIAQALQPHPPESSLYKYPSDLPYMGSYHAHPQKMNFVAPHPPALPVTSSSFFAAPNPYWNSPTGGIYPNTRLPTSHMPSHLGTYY
How it was run: as §1

ELF1 = ELF1 (Homo sapiens, UniProt P32519 1-619); conditions: protein: recombinant; tags: N-terminal GST; dsDNA, one strand shown
Chain of ELF1 (P32519 whole entry): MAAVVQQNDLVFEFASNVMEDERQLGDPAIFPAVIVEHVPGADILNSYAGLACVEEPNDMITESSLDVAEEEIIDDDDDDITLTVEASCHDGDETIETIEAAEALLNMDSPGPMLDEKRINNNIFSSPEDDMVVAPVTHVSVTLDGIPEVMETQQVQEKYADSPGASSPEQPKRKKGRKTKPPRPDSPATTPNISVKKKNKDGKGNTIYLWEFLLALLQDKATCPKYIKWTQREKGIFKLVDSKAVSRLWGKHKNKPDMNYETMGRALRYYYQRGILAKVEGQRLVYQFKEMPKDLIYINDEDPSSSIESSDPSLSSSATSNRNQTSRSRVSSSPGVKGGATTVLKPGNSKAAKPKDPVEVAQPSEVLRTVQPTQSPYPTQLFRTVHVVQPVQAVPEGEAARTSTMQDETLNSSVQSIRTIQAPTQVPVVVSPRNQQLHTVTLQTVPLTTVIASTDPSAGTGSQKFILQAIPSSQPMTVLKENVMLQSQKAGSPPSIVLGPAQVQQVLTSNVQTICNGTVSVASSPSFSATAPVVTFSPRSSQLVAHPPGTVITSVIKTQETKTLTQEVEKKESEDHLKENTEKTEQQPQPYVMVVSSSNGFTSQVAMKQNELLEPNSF
How it was run: as §1

EHF = target: T5, EHF (Homo sapiens, UniProt Q9NZC4 1-300); conditions: protein: recombinant; tags: N-terminal GST; dsDNA, one strand shown
T5 sequence: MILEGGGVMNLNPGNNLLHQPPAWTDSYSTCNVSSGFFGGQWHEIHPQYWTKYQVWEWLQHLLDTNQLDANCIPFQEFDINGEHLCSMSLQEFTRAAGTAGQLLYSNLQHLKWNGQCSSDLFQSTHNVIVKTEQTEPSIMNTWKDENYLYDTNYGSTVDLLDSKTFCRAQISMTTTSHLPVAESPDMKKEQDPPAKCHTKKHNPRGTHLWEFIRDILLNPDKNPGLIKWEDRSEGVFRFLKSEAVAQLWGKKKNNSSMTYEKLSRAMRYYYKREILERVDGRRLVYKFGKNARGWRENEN
How it was run: as §1

SPI1 = SPI1 (Homo sapiens, UniProt P17947 1-270); conditions: protein: recombinant; tags: N-terminal GST; dsDNA, one strand shown
How it was run: as §1

SPIB = SPIB (Homo sapiens, UniProt Q01892 1-262); conditions: protein: recombinant; tags: N-terminal GST; dsDNA, one strand shown
Chain of SPIB (Q01892 whole entry): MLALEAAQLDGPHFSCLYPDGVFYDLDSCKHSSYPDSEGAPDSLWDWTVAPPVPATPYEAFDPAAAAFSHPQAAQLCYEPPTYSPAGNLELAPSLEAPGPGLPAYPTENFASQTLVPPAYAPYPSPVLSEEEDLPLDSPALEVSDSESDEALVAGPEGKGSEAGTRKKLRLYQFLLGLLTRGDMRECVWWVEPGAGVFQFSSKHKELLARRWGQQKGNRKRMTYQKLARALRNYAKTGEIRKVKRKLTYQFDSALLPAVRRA
How it was run: as §1

ELK3 = target: T6, ELK3 (Homo sapiens, UniProt P41970 1-407); conditions: protein: recombinant; tags: N-terminal GST; dsDNA, one strand shown
T6 sequence: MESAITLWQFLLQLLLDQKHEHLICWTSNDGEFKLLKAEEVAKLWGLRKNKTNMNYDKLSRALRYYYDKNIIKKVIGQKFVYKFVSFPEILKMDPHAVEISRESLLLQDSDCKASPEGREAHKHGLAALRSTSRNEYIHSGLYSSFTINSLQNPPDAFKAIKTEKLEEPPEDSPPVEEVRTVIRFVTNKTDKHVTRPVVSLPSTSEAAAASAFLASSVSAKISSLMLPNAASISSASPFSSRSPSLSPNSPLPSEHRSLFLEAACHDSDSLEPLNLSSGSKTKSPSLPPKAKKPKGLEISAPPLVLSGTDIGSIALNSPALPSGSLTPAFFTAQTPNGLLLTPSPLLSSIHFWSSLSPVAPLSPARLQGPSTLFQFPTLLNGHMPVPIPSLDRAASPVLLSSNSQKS
How it was run: as §1

FEV = target: T7, FEV (Homo sapiens, UniProt Q99581 1-238); conditions: protein: recombinant; tags: N-terminal GST; dsDNA, one strand shown
T7 sequence: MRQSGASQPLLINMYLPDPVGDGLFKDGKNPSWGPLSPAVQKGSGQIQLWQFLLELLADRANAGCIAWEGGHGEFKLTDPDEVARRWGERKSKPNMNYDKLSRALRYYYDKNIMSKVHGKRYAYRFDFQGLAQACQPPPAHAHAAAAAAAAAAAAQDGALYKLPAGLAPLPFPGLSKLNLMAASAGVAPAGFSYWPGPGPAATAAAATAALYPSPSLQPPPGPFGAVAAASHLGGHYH
How it was run: as §1

ETV5 = ETV5 (Homo sapiens, UniProt P41161 1-510); conditions: protein: recombinant; tags: N-terminal GST; dsDNA, one strand shown
Chain of ETV5 (P41161 whole entry): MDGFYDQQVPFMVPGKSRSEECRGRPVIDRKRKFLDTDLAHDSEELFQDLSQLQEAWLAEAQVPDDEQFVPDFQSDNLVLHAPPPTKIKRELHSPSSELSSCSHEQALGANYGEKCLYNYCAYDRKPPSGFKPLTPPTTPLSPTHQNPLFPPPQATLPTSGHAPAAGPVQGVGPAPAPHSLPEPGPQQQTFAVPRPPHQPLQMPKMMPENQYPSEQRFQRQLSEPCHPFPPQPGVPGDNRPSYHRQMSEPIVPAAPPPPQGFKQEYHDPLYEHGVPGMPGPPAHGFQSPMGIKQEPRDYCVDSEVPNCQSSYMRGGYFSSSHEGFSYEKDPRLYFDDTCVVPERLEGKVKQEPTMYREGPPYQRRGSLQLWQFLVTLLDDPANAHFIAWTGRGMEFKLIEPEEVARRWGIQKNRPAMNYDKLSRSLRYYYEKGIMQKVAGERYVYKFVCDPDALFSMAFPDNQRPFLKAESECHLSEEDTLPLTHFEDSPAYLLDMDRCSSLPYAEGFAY
How it was run: as §1

HSF1 = HSF1 (Homo sapiens, UniProt Q00613 1-529); conditions: protein: recombinant; tags: N-terminal GST; chain copies: 3; dsDNA, one strand shown
Chain of HSF1 (Q00613 whole entry): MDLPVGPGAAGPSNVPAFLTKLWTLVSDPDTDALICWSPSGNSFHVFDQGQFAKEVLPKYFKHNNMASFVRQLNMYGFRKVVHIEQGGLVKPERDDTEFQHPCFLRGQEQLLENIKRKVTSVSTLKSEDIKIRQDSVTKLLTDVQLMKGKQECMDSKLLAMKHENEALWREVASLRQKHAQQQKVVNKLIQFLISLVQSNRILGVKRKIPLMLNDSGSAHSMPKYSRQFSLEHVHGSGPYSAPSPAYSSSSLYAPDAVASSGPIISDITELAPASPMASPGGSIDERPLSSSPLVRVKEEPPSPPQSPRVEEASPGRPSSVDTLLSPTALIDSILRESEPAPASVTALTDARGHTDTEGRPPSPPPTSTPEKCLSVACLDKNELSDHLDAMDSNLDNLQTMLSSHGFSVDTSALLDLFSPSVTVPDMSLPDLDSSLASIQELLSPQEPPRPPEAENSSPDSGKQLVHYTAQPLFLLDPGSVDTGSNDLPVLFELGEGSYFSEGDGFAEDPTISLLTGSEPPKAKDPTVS
How it was run: as §1

SPIC = target: T8, SPIC (Homo sapiens, UniProt Q8N5J4 1-248); conditions: protein: recombinant; tags: N-terminal GST; dsDNA, one strand shown
T8 sequence: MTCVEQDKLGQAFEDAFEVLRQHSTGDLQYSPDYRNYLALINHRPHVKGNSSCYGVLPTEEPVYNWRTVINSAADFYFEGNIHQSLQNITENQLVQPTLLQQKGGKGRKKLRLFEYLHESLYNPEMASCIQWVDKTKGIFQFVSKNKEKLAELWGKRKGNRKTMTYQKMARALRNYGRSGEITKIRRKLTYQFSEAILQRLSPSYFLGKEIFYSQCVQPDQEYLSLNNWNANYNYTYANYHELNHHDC
How it was run: as §1

ELF4 = ELF4 (Homo sapiens, UniProt Q99607 1-663); conditions: protein: recombinant; tags: N-terminal GST; dsDNA, one strand shown
Chain of ELF4 (Q99607 whole entry): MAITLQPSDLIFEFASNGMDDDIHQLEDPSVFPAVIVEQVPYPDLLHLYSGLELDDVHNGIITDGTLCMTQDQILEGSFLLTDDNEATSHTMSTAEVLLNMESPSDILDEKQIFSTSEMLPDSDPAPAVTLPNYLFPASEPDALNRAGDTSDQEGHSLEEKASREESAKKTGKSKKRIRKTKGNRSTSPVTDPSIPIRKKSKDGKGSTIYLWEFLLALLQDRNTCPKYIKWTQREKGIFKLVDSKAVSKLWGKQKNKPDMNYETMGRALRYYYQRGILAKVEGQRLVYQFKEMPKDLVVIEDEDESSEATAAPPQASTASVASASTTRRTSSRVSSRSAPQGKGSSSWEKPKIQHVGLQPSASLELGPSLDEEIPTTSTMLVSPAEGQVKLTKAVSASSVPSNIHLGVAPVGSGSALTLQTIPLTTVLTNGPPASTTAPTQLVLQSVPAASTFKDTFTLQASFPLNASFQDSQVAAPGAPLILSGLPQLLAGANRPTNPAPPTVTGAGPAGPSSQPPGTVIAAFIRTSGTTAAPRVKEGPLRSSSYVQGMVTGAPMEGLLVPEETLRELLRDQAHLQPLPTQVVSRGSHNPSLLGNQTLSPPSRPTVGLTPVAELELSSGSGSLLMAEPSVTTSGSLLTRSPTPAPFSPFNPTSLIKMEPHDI
How it was run: as §1

ELK4 = target: T9, ELK4 (Homo sapiens, UniProt P28324-2 1-405); conditions: protein: recombinant; tags: N-terminal GST; dsDNA, one strand shown
T9 sequence: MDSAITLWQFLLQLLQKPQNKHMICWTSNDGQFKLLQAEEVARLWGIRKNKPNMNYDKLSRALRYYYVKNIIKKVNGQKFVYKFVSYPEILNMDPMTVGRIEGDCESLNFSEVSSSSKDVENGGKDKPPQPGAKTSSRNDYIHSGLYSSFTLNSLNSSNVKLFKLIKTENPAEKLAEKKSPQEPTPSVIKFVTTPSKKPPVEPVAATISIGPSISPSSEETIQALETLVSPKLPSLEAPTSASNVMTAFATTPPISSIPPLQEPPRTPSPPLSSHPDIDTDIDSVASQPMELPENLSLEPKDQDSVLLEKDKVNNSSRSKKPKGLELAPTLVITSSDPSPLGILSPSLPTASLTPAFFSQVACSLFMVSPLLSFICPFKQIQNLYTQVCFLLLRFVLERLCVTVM
How it was run: as §1

ETV2 = target: T10, ETV2 (Homo sapiens, UniProt O00321 1-342); conditions: protein: recombinant; tags: N-terminal GST; dsDNA, one strand shown
T10 sequence: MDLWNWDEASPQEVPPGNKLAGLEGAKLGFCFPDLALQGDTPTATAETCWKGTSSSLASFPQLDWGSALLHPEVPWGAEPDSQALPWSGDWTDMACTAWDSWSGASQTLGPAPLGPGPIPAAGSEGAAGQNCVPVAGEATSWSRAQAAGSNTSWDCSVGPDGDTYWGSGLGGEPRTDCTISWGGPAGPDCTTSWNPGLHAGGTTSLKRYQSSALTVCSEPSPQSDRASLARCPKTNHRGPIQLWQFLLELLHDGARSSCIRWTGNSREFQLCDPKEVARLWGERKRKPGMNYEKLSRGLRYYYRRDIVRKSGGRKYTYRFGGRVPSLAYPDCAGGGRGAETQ
How it was run: as §1

ELF3 = target: T11, ELF3 (Homo sapiens, UniProt P78545 1-371); conditions: protein: recombinant; tags: N-terminal GST; dsDNA, one strand shown
T11 sequence: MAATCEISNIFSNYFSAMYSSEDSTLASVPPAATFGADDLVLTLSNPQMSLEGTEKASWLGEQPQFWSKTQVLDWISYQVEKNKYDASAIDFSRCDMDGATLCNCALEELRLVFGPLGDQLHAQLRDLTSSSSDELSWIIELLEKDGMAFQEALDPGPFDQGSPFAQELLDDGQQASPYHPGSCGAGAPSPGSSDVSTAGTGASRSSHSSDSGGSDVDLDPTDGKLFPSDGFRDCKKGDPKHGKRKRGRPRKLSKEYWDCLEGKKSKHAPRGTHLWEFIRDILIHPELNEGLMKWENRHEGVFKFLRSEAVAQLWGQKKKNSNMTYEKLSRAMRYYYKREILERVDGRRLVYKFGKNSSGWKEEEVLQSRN
How it was run: as §1

CRX = CRX (Homo sapiens, UniProt O43186 1-299); conditions: protein: recombinant; tags: N-terminal GST; dsDNA, one strand shown
Chain of CRX (O43186 whole entry): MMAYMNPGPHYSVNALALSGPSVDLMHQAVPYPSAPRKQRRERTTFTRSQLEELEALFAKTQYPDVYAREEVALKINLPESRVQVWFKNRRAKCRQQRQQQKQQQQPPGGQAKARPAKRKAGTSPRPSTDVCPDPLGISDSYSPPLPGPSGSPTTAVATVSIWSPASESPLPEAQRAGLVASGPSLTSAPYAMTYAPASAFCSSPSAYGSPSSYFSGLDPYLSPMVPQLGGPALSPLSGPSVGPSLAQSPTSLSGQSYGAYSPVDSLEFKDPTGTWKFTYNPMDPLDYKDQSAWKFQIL
How it was run: as §1

ETV1 = ETV1 (Homo sapiens, UniProt P50549 1-477); conditions: protein: recombinant; tags: N-terminal GST; dsDNA, one strand shown
Chain of ETV1 (P50549 whole entry): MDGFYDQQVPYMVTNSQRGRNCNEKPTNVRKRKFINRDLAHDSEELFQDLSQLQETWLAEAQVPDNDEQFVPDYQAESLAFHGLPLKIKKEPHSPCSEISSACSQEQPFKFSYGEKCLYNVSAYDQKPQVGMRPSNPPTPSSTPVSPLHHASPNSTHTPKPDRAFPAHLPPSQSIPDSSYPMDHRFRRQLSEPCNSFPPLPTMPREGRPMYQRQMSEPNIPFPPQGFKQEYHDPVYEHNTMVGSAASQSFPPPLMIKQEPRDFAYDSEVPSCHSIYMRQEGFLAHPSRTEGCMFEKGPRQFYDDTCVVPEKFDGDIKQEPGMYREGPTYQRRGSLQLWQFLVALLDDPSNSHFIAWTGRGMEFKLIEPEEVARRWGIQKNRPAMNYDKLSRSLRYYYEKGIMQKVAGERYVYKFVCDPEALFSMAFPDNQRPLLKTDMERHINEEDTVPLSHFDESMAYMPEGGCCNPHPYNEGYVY
How it was run: as §1

In the case of TTGCCT, the binding signal (FLI1) is reported as 1.16 fold enrichment (6-mer frequency, TF over GST control), the binding signal (ELK1) is reported as 1.18 fold enrichment (6-mer frequency, TF over GST control) and the binding signal (GABPA) is reported as 1.15 fold enrichment (6-mer frequency, TF over GST control). For the same sequence, the binding signal (ERG) was 1.17 fold enrichment (6-mer frequency, TF over GST control), the binding signal (ELF1) was 1.21 fold enrichment (6-mer frequency, TF over GST control) and the binding signal (EHF) was 1.13 fold enrichment (6-mer frequency, TF over GST control). For the same sequence, the binding signal (SPI1) was 1.15 fold enrichment (6-mer frequency, TF over GST control), the binding signal (SPIB) was 1.25 fold enrichment (6-mer frequency, TF over GST control) and the binding signal (ELK3) was 1.3 fold enrichment (6-mer frequency, TF over GST control). The binding signal (FEV) was 1.19 fold enrichment (6-mer frequency, TF over GST control), the binding signal (ETV5) was 1.22 fold enrichment (6-mer frequency, TF over GST control) and the binding signal (HSF1) was 1.13 fold enrichment (6-mer frequency, TF over GST control). For the same sequence, the binding signal (SPIC) was 1.42 fold enrichment (6-mer frequency, TF over GST control), the binding signal (ELF4) was 1.29 fold enrichment (6-mer frequency, TF over GST control) and the binding signal (ELK4) was 1.2 fold enrichment (6-mer frequency, TF over GST control). For the same sequence, the binding signal (ETV2) was 1.19 fold enrichment (6-mer frequency, TF over GST control), the binding signal (ELF3) was 1.42 fold enrichment (6-mer frequency, TF over GST control) and the binding signal (CRX) was 1.16 fold enrichment (6-mer frequency, TF over GST control). The binding signal (ETV1) was 1.37 fold enrichment (6-mer frequency, TF over GST control).
